Shown are actives, neighbours in structure and some others; about 21% of the full set was active somewhere.
Shiga inhibitor: blocks Shiga toxin action in Vero cells. Vero cells, Shiga toxin protein synthesis inhibition reporter. inhibition, % at 38.7 µM. 290,000 tested, 9.2% active. AID 2315; in the data active means inhibition mostly above about 28%, no sharp cut-off; inactive means mostly below about 43%; further: 0% is about no effect
Pf growth 48h: P. falciparum growth inhibition at 48 hours (one generation); P. falciparum luciferase growth in erythrocytes, 48 h; Potency, µM (titrated, usually from 28.7 µM), for inactives: at the top dose activity change, negative = inhibition, actives largely listed as inhibitors; 310,000 tested, 5.9% active; AID 504832; further: potency means the concentration at half of the fitted maximal effect; on the % scale 0 is the no-effect control and ±100 the full control effect
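Compounds are pin-transferred into medium, infected erythrocytes (2% hematocrit, 0.1% parasitemia final) are added, and plates sit one parasite generation at 37 C in 5% CO2. Detection reagent is then added and luminescence measured.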
Cycloheximide cs: counter-screen hit for Shiga toxin inhibitors, cycloheximide. cell reporter, cycloheximide protein synthesis inhibition counterscreen. max response, %. 300,000 tested, 12% active. AID 2314; in the data active means max response mostly above about 13%, no sharp cut-off; inactive means mostly below about 14%; further: read at 38.3 µM for the half of the compounds with a filed dose; 0% is about no effect
HCMV inh: human cytomegalovirus inhibition; HFF cells, HCMV-luciferase reporter, 72 h; stronger effect = lower value; activity change, negative = inhibition, % at 57.5 µM; 410,000 tested, 4.5% active; AID 1259415; in the data active means activity change below about -60%; inconclusive means no clear call, values can overlap the other calls; inactive means above about -39%; further: on the % scale 0 is the no-effect control and ±100 the full control effect
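Inhibition of viral replication was scored as loss of reporter luminescence in HFFs infected with HCMV-luciferase (MOI 1 PFU/cell) for 72 h; compounds tested at 2 doses, normalized to buffer and Salinomycin controls.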
HCV inh: HCV inhibition. Huh7.5.1 HCVcc-Cre infection, luciferase reporter, 44 h. Potency, µM (doses to about 41.8 µM), for inactives: at the top dose activity change, negative = inhibition, hits mostly inhibitors. 340,000 tested, 3.4% active; further: potency means the concentration at half of the fitted maximal effect; on the % scale 0 is the no-effect control and ±100 the full control effect
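Antiviral activity was scored by luciferase reporter output from cells infected with HCVcc-Cre (~0.5 moi) in presence of compound, 44 h infection period, cells seeded 1,000/well 4 h prior.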
Pf growth 96h: P. falciparum growth inhibition at 96 hours. 320,000 tested, 6.9% active. AID 504834. P. falciparum luciferase reporter growth, 96 h. Potency, µM (highest dose often 28.7 µM), for the others: at the highest dose activity change, negative = inhibition, most hits filed as inhibitors; further: potency means the concentration at half of the fitted maximal effect; on the % scale 0 is the no-effect control and ±100 the full control effect
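Readout is luminescence from an integrated firefly luciferase in P. falciparum. Red cells, 2% hematocrit and 0.05% parasitemia final, were cultured with compound through two parasite generations (96 hours) at 37 C, 5% CO2.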
* = called active by the depositor; i = inactive; ? = inconclusive; · = not tested or not shown; + = active, no number; [ ] = another dose, or the depositor's remark. Unless noted, the call rests on the fitted dose curve; in most records, active means well fitted inhibition curve with a large enough effect; inconclusive means small, poorly fitted or top-dose-only effect, or another doubt; inactive means no such curve, though single readings can be large or run the other way.

SMILES	Shiga inhibitor	Pf growth 48h	Cycloheximide cs	HCMV inh	HCV inh	Pf growth 96h
Cc1ccc2ccc(C(Nc3ccccc3)c3ccccc3)c(O)c2n1 (stereo unspecified)	·	·	·	-22	·	·
CCCN(CCC)S(=O)(=O)c1ccc(C(=O)Nc2nnc(COC)o2)cc1	-6	15µM*	10	?	-3%	-1%
COC(=O)c1sc2ccccc2c1C(=O)OC	-7	-1%	6	-1	·	·
CN(C)c1ccc(-c2ccnc3c2CC(C)(C(=O)NCCc2ccccc2)O3)cc1 (stereo unspecified)	·	·	·	1	·	·
Cc1ccccc1N1CCN(C2CCCN(C(=O)CCC(=O)N(C)C)C2)CC1 (stereo unspecified)	34	?	-2	65	-6%	?
CCNc1ccc(C(=O)OCC(=O)NCc2ccc(C)cc2)cc1[N+](=O)[O-]	-11	0%	-8	-5	-5%	?
CCc1nnc(NC(=O)C2CCCO2)s1 (stereo unspecified)	27	45%	17*	-6	20%	-4%
COc1ccc(NS(=O)(=O)c2cccc(NC(=O)NC3CCCCC3)c2)cc1	7	-6%	2	-60*	?	?
COC(=O)N/N=C/c1cccc(OCCSc2ccc(Cl)cc2)c1	60*	45%	34*	-24	?	-49%
CCC(=O)NC(=S)Nc1ccc(N2CCOCC2)cc1	96*	81%	28*	57	2%	37%
N#Cc1c(-c2ccccc2)c(C#N)c2nc3ccccc3n2c1N	-8	3%	1	-3	?	78%
CCOC(=O)[C@]12Cc3ccccc3[C@H]1N(CCC(=O)OC)C(=O)c1ccccc12	·	·	·	-98*	·	·
O=C(Nc1ccc2nc(C3CC3)n(Cc3ccccc3)c(=O)c2c1)C1CC1	31*	53%	23*	-16	-3%	-18%
CN(C)c1ccc(/C=C(/NC(=O)c2ccccc2)C(=O)NCCCn2ccnc2)cc1	4	-34%	11	·	6%	?
Cc1ccccc1SCC(=O)OCC(=O)NCc1ccccc1	·	·	·	-26	6%	·
O=[N+]([O-])c1cccc(-n2nncc2-c2ccccc2)c1	-8	19%	-2	5	6%	-17%
CS(=O)(=O)c1ccc(C(=O)N2CCN(C(=O)c3ccco3)CC2)cc1	·	-16%	·	-6	15%	1%
CC(=O)c1ccc(S(=O)(=O)N(C)CC(=O)N2CCCCCC2)cc1	-3	4%	-1	13	1%	-9%
COc1ccc(OC)c(NC(=O)NC2CCCCCCC2)c1	19	-9%	7	4	-7%	45%
O=C(c1ncn(Cc2ccccc2)c1C(=O)N1CCc2ccccc2C1)N1CCc2ccccc2C1	·	1.5µM*	·	1	?	?
COc1ccc([C@H]2CC(=O)C=C(c3cccc(F)c3OC)C2)cc1	·	13%	·	-4	?	33%
O=C(O)CC1SC(=Nc2ccc(O)cc2)NC1=O (stereo unspecified)	27	4%	16	?	3%	41%
CCCOc1ccc(-c2nc(OCC)c3ccccc3n2)cc1	32*	·	11	40	?	71%
CCCC1=Nc2cc(C(=O)NCCN3CCOCC3)ccc2Sc2ccccc21	-7	-30%	-6	-32	?	?
NC(=O)c1ccc(SCC(=O)OCC(=O)NC2CCCCCCC2)c([N+](=O)[O-])c1	·	-8%	·	?	1%	-9%
SMILES	Shiga inhibitor	Pf growth 48h	Cycloheximide cs	HCMV inh	HCV inh	Pf growth 96h
CC(C)Nc1ncnc2ccc(Br)cc12	-6	?	-3	-96*	?	-73%
Cn1ccs/c1=N\C(=O)Nc1ccccc1	75*	135%	66*	80	16%	174%
Cc1cccc(OCC(=O)Nc2cccc(C(=O)OCc3cc(=O)n4c(C)csc4n3)c2)c1	·	·	·	-61*	·	·
COc1ccc(NS(=O)(=O)c2cc(NC(=O)c3ccc(=O)[nH]n3)ccc2C)cc1	·	?	·	15	?	?
Cc1ccccc1NC(=O)c1ccc2c(c1)N(C)CCS2	32*	39%	28*	105	?	13µM*
O=C(Nc1ccc(Cl)cc1)c1ccc2snnc2c1	38*	16%	37*	9	?	?
CCOC(=O)[C@]12Cc3cc(OC)ccc3[C@H]1N(Cc1ccccc1)C(=O)c1ccccc12	·	·	·	-13	?	·
CC(C)CCSc1nc2c(c(=O)n(C)c(=O)n2C)n1Cc1ccccc1Cl	·	·	·	32	·	·
Cc1cccc(-c2cccc(-c3cc(=O)oc4cc5c(cc34)OCO5)c2)c1	i	·	9	·	·	·
Cc1nc2ccc(NC(=O)c3ccc(N4C(=O)CCC4=O)cc3)cc2s1	1	26%	-1	20	0%	-25%
COC(=O)c1cc(/C=C/c2ccccc2)on1	-17	2%	11	-18	13%	0%
CCOC(=O)/C(C#N)=C/Nc1ccccc1NS(=O)(=O)c1ccc2c(c1)OCCO2	·	9.3µM*	·	4	0%	12µM*
Cc1ccc2c(c1)[C@H]1[C@H](CO2)[C@H](c2ccccc2)[C@]2(C)C(=O)Nc3cc(F)c(F)cc3C(=O)N12	·	·	·	-70*	?	·
Cc1cc(SCCOc2ccccc2)nc(N)n1	80*	99%	28*	48	-4%	23%
COC(=O)Cn1cnc2c(cnn2-c2ccc(OC)cc2)c1=O	42	26%	23*	14	7%	0%
CCn1c(=O)c2cc(C(=O)N(C)c3cc(Cl)c(OC)cc3OC)sc2c2ccccc21	·	·	·	2	·	·
Cc1ccc(C)c(OCC(=O)N/N=C/c2c(C)nn(-c3ccccc3)c2Cl)c1	-29	-14%	-3	18	·	·
COC(=O)c1cc2occc2n1Cc1c(F)cccc1Cl	5	1%	1	·	·	2.6µM*
COc1ccccc1/C=[N+](\[O-])C1SC(=S)N(C)C1(C)C (stereo unspecified)	-6	14%	-1	11	7%	19%
C=CCn1c(SCC(=O)N(C(C)CC)C2CCS(=O)(=O)C2)nc2ccccc2c1=O (stereo unspecified)	·	?	·	-18	-6%	5.9µM*
Cc1cnc(C(=O)Nc2ccccc2C(=O)N2CCOCC2)cn1	-9	16%	-3	3	18%	3.7µM*
CCCc1nnc(SCC(=O)N2CCOCC2)n1CC1CCCO1 (stereo unspecified)	28	-9%	-5	-68*	21%	?
CCOC(=O)[C@H]1O[C@@H]1C(=O)N[C@@H](CC(C)C)C(=O)NCCC(C)C	-11	·	-9	·	16%	·
CCCC(=O)N1CCN(c2ccc(NC(=O)c3ccco3)cc2)CC1	11	36%	8	12	3.2µM*	·
Cc1ccc2c(c1)NC(=O)C(CC(=O)Nc1cc(Cl)ccc1C)O2 (stereo unspecified)	·	·	·	-8	·	·
c1ccc(C(c2cccs2)c2c[nH]c3ccccc23)cc1 (stereo unspecified)	·	·	·	-66*	·	·
